# Experimental data as given in the supplement of paper PMC10338343.
# ± gives the standard deviation. Over roughly 6,200 sequences, “pre-steady-state target cleavage rate” has its median near 0.29; the highest 2% begin near 2. The full list was thinned out, with the highest values kept by preference.
# Test system: MIWI (PIWIL1) piRISC loaded with piRNA #1 (30 nt)
# Experiment: pre-steady-state target cleavage rate (min^-1); MIWI and MILI are mouse PIWI proteins and EfPiwi is from a freshwater sponge; tags in brackets are library labels; higher = faster piRNA-guided slicing of the target
# Settings: guide: piRNA #1 5'p-UGAGGUAGUAGGUUGUAUAGUAUCCAGAGG; auxiliary factor: 500 nM mouse GTSF1
# Description: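 Cleave-'n-Seq: a library of target RNAs (target site embedded in constant flanks, ACAGCATTCCGCGTTAGTGATATCCG... 5' flank; DNA-blocked outside the site) at 0.1 nM was incubated with 1 nM active mouse MILI or MIWI piRISC (synthetic 5'-monophosphorylated piRNA guide) with or without 500 nM mouse GTSF1 at 33 °C for 1 min to 16 h. Uncleaved targets were sequenced and normalised to non-target controls, and the pooled three trials were fitted to a burst-and-steady-state model to give the pre-steady-state cleavage rate (min^-1; k3 is constrained to at most 1e-4). Sequence is the target site only; target names encode pairing extent (gX:gY) and contiguous / 1-mismatch / 2-mismatch / bulge geometry. Fits with R² ≤ 0 are excluded.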
row,Sequence,pre-steady-state target cleavage rate
1,GGGCUGGAUACUAUACAACCUACUACCUCA,1.9 ± 0.12
2,GGUCAGGAUUCUAUACAACCUACUACCUCA,1.77 ± 0.12
3,GGAGACCUAUGUAUACAAUCUACUACCUCA,0.0144 ± 0.0036
4,CCUCUGGCAUACUAUACAACCUACUACCUCA,2.31 ± 0.12
5,CCGCUGGAUACUAUACAACCUACUACCUCA,1.88 ± 0.094
6,GGUCUCGAUACUAAACAACCUACUACCUCA,1.68 ± 0.12
7,GGAGACCUAACUAUACAACGUACUACCACA,0.165 ± 0.031
8,CAUCUGGAUACUAUACAACCUACUACCUCA,1.37 ± 0.066
9,GGAGAGGAUACUAUACACCCUACUACCUCA,1.4 ± 0.068
10,GGAGUGGAUACUAUCACAACCUACUACCUCA,1.49 ± 0.12
11,CCUCAGGAUACUAUACAUCCUACUACCUCA,2.03 ± 0.12
12,UCUCUGGAUACUAUACAACCUACUACCUCA,2.04 ± 0.1
13,GGACUUGGAUACUAUACAACCUACUACCUCA,1.78 ± 0.11
14,GGUCUGGAAUACUAUACAACCUACUACCUCA,1.83 ± 0.11
15,GGAGUGGAUUCUAUACAACCUACUACGUCA,0.522 ± 0.048
16,GGAGUGGAUACUAUACUACCUAGUACCUCA,0.283 ± 0.04
17,CCUCUCGAUACUAAACAACCUACUACCUCA,2.13 ± 0.14
18,GCUCUGGAUACUAUACAACCUACUACCUCC [g2:g29:cont:t1C],2 ± 0.13
19,CCUCACCAUACUAUACAACCUACUACCUCA,2.03 ± 0.12
20,CCUCUGGAUAGAAUACAACCUACUACCUCA,1.24 ± 0.066
21,GGAGUGGUUACUAUAGAACCUACUACCUCA,1.24 ± 0.08
22,GGUCUGGAUACUAUAUAACCUACUACCUCA,1.86 ± 0.1
23,GGUCUGGAUACUAUUCAACCUACUACCACA,0.506 ± 0.045

row,Sequence,pre-steady-state target cleavage rate
1,CCUCUAGGAUACUAUACAACCUACUACCUCA,2.12 ± 0.12
2,CCUCUGGAUACUUACAACCUACUACCUCA,1.3 ± 0.12
3,GGAGUCGAUACUAUACAACCUACUACCUCA,1.47 ± 0.091
4,GCUCUGGAUACUAUACAACCUACUACCUCA [g2:g29:cont:t1A],1.89 ± 0.1
5,GCUCUCGAUACUAUUCAACCUACUACCUCA,1.86 ± 0.11
6,GCUCUGGAUACUAUACAACCUACAACCUGA,0.744 ± 0.14
7,GGAGACCUUACUAUACAAGCUAGUACCUCA,0.471 ± 0.033
8,GCUCAUGGAUACUAUACAACCUACUACCUCA,1.98 ± 0.1
9,GCUCUGCAUACUAUACAACCUACUACCACA,1.98 ± 0.18
10,GGAGACCAUACUUACAACCUACUACCUCA,0.269 ± 0.028
11,CGCUCUGGAUACUAUACAACCUACUACCUCA,2.27 ± 0.14
12,GGAGAGGAUACUAUACAACCUACUGACCUCA,0.576 ± 0.034
13,CCUCUCGGAUACUAUACAACCUACUACCUCA,2.06 ± 0.15
14,GGUCAGGAUACUAAACAACCUACUACCUCA,1.74 ± 0.096
15,GGAGACCUAUCUUUUCAACCUACUACCUCA,0.0982 ± 0.032
16,GGUCUGGAUACUAUACAACCUACUACUCUCA,1.2 ± 0.1
17,GCUCUGAGAUACUAUACAACCUACUACCUCA,2.07 ± 0.12
18,GGUCACCAUACUAUACAACCUACUACCUCA,1.77 ± 0.11
19,GGUUUGGAUACUAUACAACCUACUACCUCA,1.81 ± 0.084
20,CCUCUGGAUACAAUACAACCUACUACCUGA,0.657 ± 0.085
21,GGUCUAGGAUACUAUACAACCUACUACCUCA,1.83 ± 0.1
22,GGUGUGGAUACUAUACAACCUACUACCUGA,0.419 ± 0.069
23,GCUCUGGAUACUAUACUACCUACAACCUCA,0.938 ± 0.086

row,Sequence,pre-steady-state target cleavage rate
1,GCUCUGAAUACUAUACAACCUACUACCUCA,1.89 ± 0.12
2,CCUCUGGAUACUAUACAACCUACUACCUCU [g2:g30:cont:t1U],2.36 ± 0.14
3,GCUCUGGAUACUAUCACAACCUACUACCUCA,1.62 ± 0.12
4,GGAGUGGAUACUAUACAACCUACUGACCUCA,0.489 ± 0.043
5,CCUCUGGAUACUAUAGAACCUACUACCUCA,0.664 ± 0.06
6,GGUGACGAUACUAUACAACCUACUACCUCA,1.82 ± 0.098
7,GGUCUGGUUACUAUACAACCUACUACCUCA,1.87 ± 0.11
8,GGUCUGGAUAAUAUACAACCUACUACCUCA,1.88 ± 0.12
9,GCUCUCCAUACUAUACAACCUACUACCUCA,2.13 ± 0.13
10,GGAGAGUGAUACUAUACAACCUACUACCUCA,2.1 ± 0.15
11,GGUAUGGAUACUAUACAACCUACUACCUCA,1.88 ± 0.11
12,GGAGUGGAUACUAAUACAACCUACUACCUCA,1.4 ± 0.1
13,GCUCAGGAUACUAUACAACCUACUACCUCA,1.85 ± 0.11
14,GGAGACCUAUGUAUACAACCUACUACUCA,0.00349 ± 0.0019
15,CCUCUGGAUACUAUACAACCUACAACCUCA,1.56 ± 0.1
16,GCUCUGGAUACUAUGCAACCUACUACCUCA,1.84 ± 0.1
17,GCUCUCGAUACAAUACAACCUACUACCUCA,2.07 ± 0.12
18,GCCUGGAUACUAUACAACCUACUACCUCA,1.87 ± 0.11
19,GGAGGGGAUACUAUACAACCUACUACCUCA,1.51 ± 0.069
20,GGUCUGCAUACUAUACAACCUACUACCUGA,0.677 ± 0.13
21,GGAGACCUAUCUAUACAACCUACUCACCUCA,0.537 ± 0.059
22,GCACUGGAUUCUAUACAACCUACUACCUCA,1.85 ± 0.096
23,GCUCUCGAUAGUAUACAACCUACUACCUCA,1.95 ± 0.13

row,Sequence,pre-steady-state target cleavage rate
1,CCUCUGGAAUACUAUACAACCUACUACCUCA,2.19 ± 0.13
2,GGAGAGGAUACUAUACAACCUAGUACCUCA,0.145 ± 0.031
3,GGAGACCAUACAAUACAACCUACUAGCUCA,0.486 ± 0.067
4,GGAGACCAUACUAUACAACCUACUUCCUCA,0.666 ± 0.054
5,GCUCUGAUACUAUACAACCUACUACCUCA,1.9 ± 0.12
6,CCUAUGGAUACUAUACAACCUACUACCUCA,2.15 ± 0.12
7,GCUCUGGAUACUAUACAAGCUACUAGCUCA,0.745 ± 0.073
8,GGAGUGGUUACUAUACAACCUAGUACCUCA,0.371 ± 0.05
9,CCUUUGGAUACUAUACAACCUACUACCUCA,2.3 ± 0.12
10,GCUUUGGAUACUAUACAACCUACUACCUCA,1.91 ± 0.11
11,GCUCUGGAUACUAUACAACCUACCUACCUCA,1.63 ± 0.091
12,CCACUGGAUACUAUACAACCUACUACCUCA,1.8 ± 0.11
13,CCUCUGGUUACAAUACAACCUACUACCUCA,2.15 ± 0.13
14,GCUCAGGUUACUAUACAACCUACUACCUCA,2.01 ± 0.12
15,CCUGUGGAUACUAUACAACCUACUACCUCA,1.86 ± 0.11
16,GGUCUGGAUACUAUACAACCUACUACUUCA,1.32 ± 0.095
17,GCUCUGGAAACUAUUCAACCUACUACCUCA,1.68 ± 0.12
18,GGUGCUGGAUACUAUACAACCUACUACCUCA,1.85 ± 0.11
19,GGUCUGCGAUACUAUACAACCUACUACCUCA,1.79 ± 0.071
20,GGAGACCUAUCUAUACAACCUACUUCCUGA,0.0338 ± 0.01
21,GGAGUGGAUACUAUACAACGUACUAGCUCA,0.0857 ± 0.017
22,GGACUGGAUACCUAUACAACCUACUACCUCA,1.15 ± 0.095
